# From publication PMC5700166
# Changes are numbered by the printed parent chain.
# What was measured:
# Test in all cases: protein-binding microarray (PBM); PBM: ~300 nM protein, 6 mM HEPES pH 7.8, 80 mM KCl, 0.5 mM EDTA, 0.5 mM EGTA, 6% glycerol, 35 ng/ul poly-dIdC, 1% milk, 1 h, room temperature; Ap Aiptasia and Nv Nematostella (sea anemones) / Co Capsaspora / Aq Amphimedon (sponge) / Dm Drosophila / Hu human; RHD is the Rel homology domain; high values mean tight binding
# Settings in all cases: dsDNA, one strand shown
# GST-Ap-NF-kB RHD = target: T1, GST-Ap-NF-kB RHD (Exaiptasia pallida (Aiptasia), UniProt A0A913YAJ5 2-422)
# T1 sequence: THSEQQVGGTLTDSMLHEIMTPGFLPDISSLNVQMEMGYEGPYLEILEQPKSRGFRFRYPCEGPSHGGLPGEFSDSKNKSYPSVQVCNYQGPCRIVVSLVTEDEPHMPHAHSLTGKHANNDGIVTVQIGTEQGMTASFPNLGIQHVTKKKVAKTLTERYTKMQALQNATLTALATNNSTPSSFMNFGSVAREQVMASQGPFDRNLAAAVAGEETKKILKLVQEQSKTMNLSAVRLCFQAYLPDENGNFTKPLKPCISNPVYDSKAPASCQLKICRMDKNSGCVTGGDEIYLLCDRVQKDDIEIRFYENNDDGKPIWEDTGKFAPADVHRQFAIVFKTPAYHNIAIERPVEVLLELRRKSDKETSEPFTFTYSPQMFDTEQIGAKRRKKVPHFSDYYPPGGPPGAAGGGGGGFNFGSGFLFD
# [1] = target: T2, GST-Nv-NF-kB (Cys allele) (Nematostella vectensis, UniProt E5G601 2-411)
# T2 sequence: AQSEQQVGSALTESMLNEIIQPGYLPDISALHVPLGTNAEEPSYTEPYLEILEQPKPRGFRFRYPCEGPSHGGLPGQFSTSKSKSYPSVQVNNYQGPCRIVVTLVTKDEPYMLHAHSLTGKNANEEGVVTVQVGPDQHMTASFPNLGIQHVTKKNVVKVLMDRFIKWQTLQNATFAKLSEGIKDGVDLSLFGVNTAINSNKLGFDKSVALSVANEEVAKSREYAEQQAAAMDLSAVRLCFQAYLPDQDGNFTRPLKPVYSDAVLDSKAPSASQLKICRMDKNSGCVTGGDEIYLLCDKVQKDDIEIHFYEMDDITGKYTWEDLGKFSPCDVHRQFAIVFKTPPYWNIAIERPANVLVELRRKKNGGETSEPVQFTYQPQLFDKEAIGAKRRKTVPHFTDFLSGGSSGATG
# [2] = target: T3, GST-Nv-NF-kB (Ser allele) (Nematostella vectensis, UniProt A7UNT2 2-411)
# T3 sequence: T2 sequence with Q21R, C66S, S207N, E215Q, V217A, E225K, A268E, D399E
# GST-Co-NF-kB = target: T4, GST-Co-NF-kB (Capsaspora owczarzaki, UniProt F1ARL5 200-546)
# T4 sequence: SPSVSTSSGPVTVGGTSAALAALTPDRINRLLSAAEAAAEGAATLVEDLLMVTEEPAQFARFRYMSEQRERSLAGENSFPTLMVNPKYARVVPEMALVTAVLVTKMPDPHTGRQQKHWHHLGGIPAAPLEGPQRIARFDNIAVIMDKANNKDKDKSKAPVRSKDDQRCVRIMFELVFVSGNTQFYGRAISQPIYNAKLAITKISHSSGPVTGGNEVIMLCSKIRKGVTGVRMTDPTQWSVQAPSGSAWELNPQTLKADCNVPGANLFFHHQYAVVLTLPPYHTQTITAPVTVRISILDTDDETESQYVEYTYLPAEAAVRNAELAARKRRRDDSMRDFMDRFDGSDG
# GST-Aq-NF-kB = target: T5, GST-Aq-NF-kB (Amphimedon queenslandica, UniProt A9Y5G7 2-389)
# T5 sequence: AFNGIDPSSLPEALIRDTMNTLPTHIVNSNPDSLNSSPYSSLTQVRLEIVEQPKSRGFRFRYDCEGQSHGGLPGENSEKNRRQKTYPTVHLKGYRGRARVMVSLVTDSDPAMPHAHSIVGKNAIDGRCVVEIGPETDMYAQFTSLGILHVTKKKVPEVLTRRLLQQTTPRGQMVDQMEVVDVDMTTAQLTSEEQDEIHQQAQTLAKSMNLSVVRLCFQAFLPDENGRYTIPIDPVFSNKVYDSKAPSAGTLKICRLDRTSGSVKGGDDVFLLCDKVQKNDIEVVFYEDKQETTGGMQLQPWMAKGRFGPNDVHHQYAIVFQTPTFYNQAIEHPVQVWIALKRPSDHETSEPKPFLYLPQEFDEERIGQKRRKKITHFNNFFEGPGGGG
# GST-Hu-p50 = GST-Hu-p50 (Homo sapiens, UniProt P19838 7-356)
# GST-Dm-Relish = target: T6, GST-Dm-Relish (Drosophila melanogaster, UniProt Q94527 99-473)
# T6 sequence: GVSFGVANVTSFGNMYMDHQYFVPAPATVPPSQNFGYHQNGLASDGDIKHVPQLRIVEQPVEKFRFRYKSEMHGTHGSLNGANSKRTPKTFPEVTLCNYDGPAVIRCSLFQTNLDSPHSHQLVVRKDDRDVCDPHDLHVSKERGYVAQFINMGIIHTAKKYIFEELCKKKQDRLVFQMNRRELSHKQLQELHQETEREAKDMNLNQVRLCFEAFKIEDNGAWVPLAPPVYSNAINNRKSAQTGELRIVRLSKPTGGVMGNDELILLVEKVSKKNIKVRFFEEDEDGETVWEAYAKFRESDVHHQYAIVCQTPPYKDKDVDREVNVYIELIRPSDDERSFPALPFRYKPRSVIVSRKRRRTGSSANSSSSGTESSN
# GST-Hu-p50, sequence (P19838 7-356): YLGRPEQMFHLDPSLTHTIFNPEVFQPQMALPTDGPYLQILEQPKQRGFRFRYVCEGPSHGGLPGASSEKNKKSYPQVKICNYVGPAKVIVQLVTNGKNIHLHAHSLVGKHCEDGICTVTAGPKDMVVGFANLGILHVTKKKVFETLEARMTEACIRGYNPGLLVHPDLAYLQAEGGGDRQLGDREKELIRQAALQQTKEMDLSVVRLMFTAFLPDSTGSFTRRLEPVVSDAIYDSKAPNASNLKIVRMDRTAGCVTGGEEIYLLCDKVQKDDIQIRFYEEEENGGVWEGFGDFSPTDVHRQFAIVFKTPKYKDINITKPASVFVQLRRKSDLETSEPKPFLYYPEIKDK
Sequence,binding signal (GST-Ap-NF-kB RHD) [z-score],binding signal [1] [z-score],binding signal [2] [z-score],binding signal (GST-Co-NF-kB) [z-score],binding signal (GST-Aq-NF-kB) [z-score],binding signal (GST-Hu-p50) [z-score],binding signal (GST-Dm-Relish) [z-score]
CCGATTAACATCAGGGAAATGTATGATGTTAATCGGGTCTTGATTCGCTTGACGCTGCTG,3.08,4.81,4.88,3.3,4.45,3.4,–
CCGATTAACATCACGGTCTTTCCTGATGTTAATCGGGTCTTGATTCGCTTGACGCTGCTG,–,–,–,–,2.62,–,–
CCGATTAACATCAGAAATGCCCATGATGTTAATCGGGTCTTGATTCGCTTGACGCTGCTG,–,–,–,–,1.69,1.76,–
CCGATTAACATCAGGGGCAGGGATGATGTTAATCGGGTCTTGATTCGCTTGACGCTGCTG,2.32,1.46,1.47,1.59,2.02,2.01,–
CCGATTAACATCAAGGAAATTTCTGATGTTAATCGGGTCTTGATTCGCTTGACGCTGCTG,–,–,–,–,1.71,1.21,–
CCGATTAACATCAACGGTGGGAATGATGTTAATCGGGTCTTGATTCGCTTGACGCTGCTG,1.12,1.46,1.15,2.19,2.42,1.41,–
CCGATTAACATCACCATGGGAAATGATGTTAATCGGGTCTTGATTCGCTTGACGCTGCTG,1.25,2.23,1.45,2.04,1.76,1.98,–
CCGATTAACATCATCCCGGGAAATGATGTTAATCGGGTCTTGATTCGCTTGACGCTGCTG,1.98,2.94,2.26,3.63,2.23,1.36,–
CCGATTAACATCAGGGGATTCTATGATGTTAATCGGGTCTTGATTCGCTTGACGCTGCTG,8.9,9.25,11.1,3.26,6.2,6.98,7.72
CCGATTAACATCACGGGAACACCTGATGTTAATCGGGTCTTGATTCGCTTGACGCTGCTG,1.81,1.11,1.02,1.95,2.73,1.28,4.06
CCGATTAACATCATGTACGGGAATGATGTTAATCGGGTCTTGATTCGCTTGACGCTGCTG,1.13,2,1.46,2.7,3.27,1.26,–
CCGATTAACATCAGAGTGGGAAATGATGTTAATCGGGTCTTGATTCGCTTGACGCTGCTG,1,2.45,1.89,2.83,1.64,2.27,–
CCGATTAACATCAGGGAAAATACTGATGTTAATCGGGTCTTGATTCGCTTGACGCTGCTG,3.76,6.09,6.82,4.49,5.71,4.76,4.93
CCGATTAACATCAGGGGAAAAAATGATGTTAATCGGGTCTTGATTCGCTTGACGCTGCTG,6.24,8.26,10.4,11.1,6.42,6.22,4.87
